Rows were chosen to be rich in hits. Some 3.8% of all compounds tested hit in one or more screens of this group.
NALP1 inh: NALP1 inflammasome inhibitors in reconstituted yeast, colorimetric, S. cerevisiae, triplicate retest; S. cerevisiae NALP1/ASC/caspase-1 growth, X-gal OD620, 72 h; AID 2071, 2009; 280,000 compounds, 0.61% hits; inhibition, % at 10 µM; in the data active = inhibition mostly above about 24%, no sharp cut-off; inactive = mostly below about 32%
pCIP destab: p/CIP-EGFP fusion destabilizers, primary screen, fluorescence, F442A cells; Q05BA5; 16 h; decrease of EGFP signal, % at 10 µM; 290,000 compounds, 0.01% hits; AID 1984, 2009;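 active = EGFP signal decrease of at least 30% at 10 µM or well 3 SD below plate mean, unless failing retest; inactive = the rest, including hits failing retest or dose response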
HSF1 inh: HSF1 inhibitors in luciferase reporter cells, primary screen, cell-based, NIH3T3, luminescence; 300,000 compounds, 0.77% hits; activity change, negative = inhibition, % at 7.5 µM (by protocol); NIH3T3-HGL HSE-luciferase, MG132-induced, luminescence 8 h; stronger effect = lower value;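 active = more than half of replicate wells show activity change below -50%, luminescence cut by over half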;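 note: luciferase reports HSF-1 transcriptional activity via heat shock element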
HSF-1 act: HSF-1 activators, primary screen, NIH3T3-HGL cells, MG132 stress, luminescence, single point. AID 504408, 2011. NIH3T3-HGL HSF-1 luciferase reporter, 8 h; 100% = twice DMSO control signal. 300,000 compounds, 1.7% hits. activation, % at 9 µM;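 active = mean replicate activation of at least 50% with a set share of replicates each reaching 50%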
Hsp70 activator: Hsp70 transcriptional activators, primary screen, cell-based, HeLa, Hsp70 promoter luciferase, luminescence, 10 µM | activation, % at 10 µM | 200,000 compounds, 0.04% hits | HeLa Hsp70 promoter luciferase reporter; scaled: vehicle 0, proteasome-inhibitor control 100%;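 active = activation above the mean across all tested compounds plus 3 SD, cutoff set per campaign, cut at about 5.5% in these data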
HSP90 refold inh: HSP90 inhibitors, primary screen, cell lysate, luminescence; 290,000 compounds, 0.91% hits; Heat shock protein HSP 90 (rabbit reticulocyte lysate; luciferase refolding); inhibition, % at 5.6 µM; Rabbit reticulocyte lysate, luciferase refolding luminescence, 3 h;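 active = inhibition above the screen-wide mean plus 3 SD, computed separately per campaign, cut at about 16% in these data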;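 note: inhibitors lower the luminescence because luciferase stays unfolded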
HSP90 confirm: HSP90 inhibitors, confirmation, cell lysate, luminescence; shares compounds with HSP90 refold inh; rabbit reticulocyte lysate, luciferase refolding luminescence, 3 h; inhibition, % at 5.9 µM; 2,300 compounds, 64% hits; AID 1846, 2009; in the data active = inhibition above about 18%
luciferase ctr: firefly luciferase inhibitors, HSP90 counter-screen, confirmation, artefact control for HSP90 inhibitor project, biochemical, luminescence, triplicate | shares compounds with HSP90 refold inh | purified native firefly luciferase | inhibition, % at 5.9 µM | 2,300 compounds, 48% hits | AID 1847, 2009;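 active = inhibition above the mean inhibition of all tested sample wells plus 3 SD, cut at about 10% in these data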
Target sequence (P08659 whole entry, looked up): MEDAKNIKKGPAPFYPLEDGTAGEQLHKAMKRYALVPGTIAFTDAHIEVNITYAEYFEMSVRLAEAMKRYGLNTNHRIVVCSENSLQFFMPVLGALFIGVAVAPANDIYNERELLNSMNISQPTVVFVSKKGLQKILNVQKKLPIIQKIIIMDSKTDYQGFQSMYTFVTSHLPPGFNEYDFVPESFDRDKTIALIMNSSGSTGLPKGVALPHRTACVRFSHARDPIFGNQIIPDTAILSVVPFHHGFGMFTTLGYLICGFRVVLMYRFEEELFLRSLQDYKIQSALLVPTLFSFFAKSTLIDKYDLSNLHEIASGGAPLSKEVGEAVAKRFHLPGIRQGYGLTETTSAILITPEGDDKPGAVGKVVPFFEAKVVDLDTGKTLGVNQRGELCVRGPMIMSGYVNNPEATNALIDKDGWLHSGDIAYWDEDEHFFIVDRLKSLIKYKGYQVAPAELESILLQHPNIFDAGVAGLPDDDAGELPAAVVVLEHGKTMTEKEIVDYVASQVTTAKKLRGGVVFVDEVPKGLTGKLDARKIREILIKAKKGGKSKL
Hits are given with their value; – = inactive; ? = inconclusive; · = not tested or not shown; ! = not confirmed by another sample.

SMILES	NALP1 inh	pCIP destab	HSF1 inh	HSF-1 act	Hsp70 activator	HSP90 refold inh	HSP90 confirm	luciferase ctr
CC1(C)C(C=C(Cl)Cl)C1C(=O)N(Cc1cccc(Cl)c1)C1CCS(=O)(=O)C1 (configuration not stated)	–	–	–	–	–	17	–	–
Oc1ccc(/C=N/Nc2ccc(Cl)nn2)c(O)c1O	–	–	–	–	·	–	·	·
O=C(Nc1nc2c(s1)CCCC2)c1ccc(N2C(=O)CCC2=O)cc1	–	–	–	–	·	–	·	·
O=C(O)C1CSC(c2ccc(O)c([N+](=O)[O-])c2)N1 (configuration not stated)	–	–	·	·	–	–	·	·
COc1ccc(/C=N/Nc2ccc(C(=O)O)cc2)cc1OC	·	–	–	–	·	34.6	44.0	28.6
COc1cc2cc(C(=O)Nc3ccc4c(c3)OCCO4)[nH]c2cc1OC	–	–	-72	–	·	36	62	58
Cc1ccc2c(c1)C(=O)C(=O)N2CCOc1ccccc1	–	–	–	–	–	21	–	–
CCOC(=O)CCNC(=O)N1CCCC(N(C)CCc2ccc(OC)c(OC)c2)C1 (configuration not stated)	–	–	–	–	·	–	·	·
O=C(O)c1cccc(-c2nc3ccccc3[nH]2)c1	–	–	–	–	–	73	80	60
Cc1ccc(NC(=O)CN2C(=O)c3ccccc3S2(=O)=O)cc1C	–	–	–	–	·	–	·	·
C=CCOc1c(Br)cc(/C=N/Nc2ccc(C(=O)O)cc2)cc1OCC	–	–	-52.6	–	–	20.2	23.8	10.3
O=C(O)c1ccc(N/N=C/c2ccc(OC(=O)c3ccccc3Cl)cc2)cc1	–	–	-55.1	–	–	36.0	88.4	–
COCCn1c(SCc2nc3ccccc3c(=O)[nH]2)nc2ccccc2c1=O	–	–	–	–	–	–	·	·
O=C(NCc1ccccn1)Nc1cccc(NC(=O)NCc2ccccn2)c1	–	–	–	–	–	–	·	·
Cc1cc2ncc(-c3ncc(C(F)(F)F)cc3Cl)cn2n1	–	–	–	–	–	17.5	67.5	54.6
COc1ccccc1NC(=O)C(=O)c1cn(CC(=O)N2CCOCC2)c2ccccc12	–	–	–	–	·	21	–	–
O=C(NC1CCCCC1)c1noc2c1CCCCC2	–	–	–	–	–	19	31	14
COc1ccc(N2C(=O)CC(Sc3n[nH]c(-c4ccccc4)n3)C2=O)cc1 (configuration not stated)	–	–	–	?	·	–	·	·
O=C(Cn1[nH]c(=O)c2ccccc2c1=O)Nc1cccc(S(=O)(=O)N2CCCCCC2)c1	–	–	–	–	–	–	·	·
COc1ccc(NC(=O)CN(C)S(=O)(=O)c2cnc[nH]2)cc1OC	–	–	–	–	·	–	·	·
COc1ccc(C(=O)NNC(=O)C(=O)NC2CCCCC2)cc1	–	–	–	–	·	19.3	–	–
COc1ccc(/C=N/Nc2ccc(C(=O)O)cc2)cc1Br	–	–	-77.7	–	–	59.9	76.5	76.4
Cc1ccc(NS(=O)(=O)c2cc(C(=O)NCc3ccncc3)ccc2C)cc1	–	–	–	–	·	–	·	·
CCOC(=O)N1CCC(N2C(=O)c3ccccc3C2Nc2cc(C)cc(C)c2)CC1 (configuration not stated)	–	–	–	–	·	–	·	·
COc1cccc(NC(=O)NCc2ccccc2F)c1	–	–	–	–	–	–	·	·
CCOc1ccccc1-n1c(SCC(=O)Nc2ccccc2C(=O)O)nc2ccccc2c1=O	–	–	-74	–	·	50	56	37
COc1cc(NCCCCCCCN)c2ncccc2c1	–	–	–	–	–	80	–	–
COC(=O)COc1cccc(/C=N/NC(=O)CCSc2ccccc2)c1	–	–	–	–	–	–	·	·

Compound activity deposited in PubChem BioAssay by several laboratories.
